# Measured values published in PubChem BioAssay.
# Calls of active or inactive are those of the source.
# Experiments:
# Albumin (Bos taurus) = Albumin (Bos taurus) (UniProt P02769); assay: bovine serum albumin binders on microarray, profiling panel, artefact control for SMM control protein annotation, biochemical, small-molecule microarray, Alexa647 label, 635/667 nm fluorescence (AID 1118); details: BSA-A647 binding, fluorescence 635 nm, higher = more signal;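 note: score merges 667 nm emission intensity and signal-to-noise per printed compound spot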
# Albumin (Bos taurus), sequence (P02769 whole entry, looked up): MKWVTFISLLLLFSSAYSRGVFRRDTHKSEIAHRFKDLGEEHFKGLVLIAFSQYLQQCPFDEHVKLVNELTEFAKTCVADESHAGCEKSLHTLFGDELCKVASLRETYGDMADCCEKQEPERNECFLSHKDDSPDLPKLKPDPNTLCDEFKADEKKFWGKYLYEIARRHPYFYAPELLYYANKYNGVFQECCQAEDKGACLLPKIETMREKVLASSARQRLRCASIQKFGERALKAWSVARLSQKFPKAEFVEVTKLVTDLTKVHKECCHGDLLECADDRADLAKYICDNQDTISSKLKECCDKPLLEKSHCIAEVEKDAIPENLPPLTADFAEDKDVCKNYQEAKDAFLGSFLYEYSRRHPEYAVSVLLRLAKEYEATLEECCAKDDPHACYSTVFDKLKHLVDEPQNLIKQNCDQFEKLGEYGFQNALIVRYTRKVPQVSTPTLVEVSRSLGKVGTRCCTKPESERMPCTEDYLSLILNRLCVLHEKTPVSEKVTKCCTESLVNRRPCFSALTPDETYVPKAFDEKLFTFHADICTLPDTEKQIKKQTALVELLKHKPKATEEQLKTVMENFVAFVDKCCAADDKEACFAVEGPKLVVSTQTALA
# [1] = small-molecule microarray binders of probe aXIP, primary screen, biochemical, NeuroSMM set, 635/667 nm fluorescence (AID 1119); details: higher = more signal, called active from +8 up or from −8 down;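 note: probe is the protein aXip251-270 applied at 1 µg/mL to compound-printed slides; binding of probe to printed compounds measured as 667 nm fluorescence plus signal to noise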
# [2] = small-molecule binders of probe aNOTCH3, primary screen, biochemical, small-molecule microarray, 635/667 nm fluorescence (AID 1120); details: higher = more signal;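 note: probe is a biotin-tagged antibody raised against NOTCH3 rather than NOTCH3 protein; score merges spot fluorescence near 667 nm with spot signal to noise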
# [3] = small-molecule binders of probe aNOTCH2, primary screen, biochemical, small-molecule microarray, 635/667 nm fluorescence (AID 1121); details: higher = more signal;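 note: score merges feature fluorescence read at 667 nm with its signal to noise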
# [4] = target: Carbonic anhydrase 2 (Homo sapiens) (UniProt P00918); assay: CAII small-molecule binders, profiling panel, biochemical, small-molecule microarray, Alexa647-labelled CAII (AID 1122); details: CAII-A647 binding fluorescence, higher = more signal
# [5] = COS7 lysate on small-molecule microarray, probe aHis, 635 nm (AID 1123); details: COS7 cell lysate, fluorescence, higher = more signal;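 note: z-score combines 667nm fluorescence intensity with signal-to-noise per printed compound spot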
# [6] = compound binding in COS7 lysate, probe aLAP1, primary screen, cell lysate, small-molecule microarray (AID 1124); details: probe aLAP1, fluorescence, higher = more signal;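 note: lysate comes from COS7 cells expressing LAP1 and is applied at 0.3 µg/mL; score merges spot fluorescence near 667 nm with signal-to-noise over triplicate slides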
# Sam68 (KHDRBS1) = assay: Sam68 small-molecule binders, primary screen, biochemical, small-molecule microarray, 635 nm fluorescence (AID 1125); details: small-molecule microarray binding, higher = more signal;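 note: score merges 667 nm channel intensity with signal to noise over triplicate slides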
# [7] = test system: Chordin-like protein 2 (CHRDL2); assay: CHRDL2 small-molecule binders, primary screen, biochemical, small-molecule microarray, 635 nm fluorescence (AID 1126); details: small-molecule microarray binding, fluorescence 635 nm; higher = more signal;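 note: printed compound slides probed with Chrdl2 protein at 4 µg/mL for 1 h at 4 C; score merges 667 nm emission intensity with signal to noise over three replicate slides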
# [8] = target: Concanavalin-A (Canavalia ensiformis) (UniProt P02866); assay: ConA small-molecule binders, primary screen, artefact control for SMM control protein annotation, biochemical, small-molecule microarray, Alexa647 label, 635 nm (AID 1127); details: ConA-A647 binding fluorescence, higher = more signal;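 note: z combines 667 nm emission intensity with signal-to-noise across three replicate slides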
# Concanavalin-A (Canavalia ensiformis), sequence (P02866 whole entry, looked up): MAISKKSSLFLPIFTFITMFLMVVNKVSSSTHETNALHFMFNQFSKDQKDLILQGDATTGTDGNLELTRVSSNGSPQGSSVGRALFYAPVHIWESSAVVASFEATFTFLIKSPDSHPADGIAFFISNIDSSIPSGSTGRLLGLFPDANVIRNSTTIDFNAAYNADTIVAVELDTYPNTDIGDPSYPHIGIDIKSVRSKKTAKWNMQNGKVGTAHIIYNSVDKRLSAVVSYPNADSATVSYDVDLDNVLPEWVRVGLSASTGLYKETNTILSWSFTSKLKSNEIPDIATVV
# [9] = anti-His antibody binders, primary screen, artefact control for SMM control protein annotation, biochemical, small-molecule microarray, 635 nm fluorescence (AID 1128); details: anti-His Alexa647 antibody binding, higher = more signal;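 note: score merges feature fluorescence with signal-to-noise for each printed compound spot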
# [10] = test system: Human papillomavirus type 1a E7 protein (residues 1-88); assay: HPV1a E7 small-molecule binders, primary screen, biochemical, small-molecule microarray, residues 1-88, 635 nm (AID 1129); details: small-molecule microarray binding, fluorescence 635 nm; higher = more signal
# [11] = target: Focal adhesion kinase 1 (Homo sapiens) (UniProt Q05397); assay: small-molecule microarray binders of FAK, primary screen, biochemical, 635/667 nm fluorescence, BSA, DTT (AID 1130); details: PTK2 binding, 635 nm fluorescence, higher = more signal;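 note: composite of spot emission at 667 nm and signal to noise over triplicate slides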
# Focal adhesion kinase 1 (Homo sapiens), sequence (Q05397 whole entry, looked up): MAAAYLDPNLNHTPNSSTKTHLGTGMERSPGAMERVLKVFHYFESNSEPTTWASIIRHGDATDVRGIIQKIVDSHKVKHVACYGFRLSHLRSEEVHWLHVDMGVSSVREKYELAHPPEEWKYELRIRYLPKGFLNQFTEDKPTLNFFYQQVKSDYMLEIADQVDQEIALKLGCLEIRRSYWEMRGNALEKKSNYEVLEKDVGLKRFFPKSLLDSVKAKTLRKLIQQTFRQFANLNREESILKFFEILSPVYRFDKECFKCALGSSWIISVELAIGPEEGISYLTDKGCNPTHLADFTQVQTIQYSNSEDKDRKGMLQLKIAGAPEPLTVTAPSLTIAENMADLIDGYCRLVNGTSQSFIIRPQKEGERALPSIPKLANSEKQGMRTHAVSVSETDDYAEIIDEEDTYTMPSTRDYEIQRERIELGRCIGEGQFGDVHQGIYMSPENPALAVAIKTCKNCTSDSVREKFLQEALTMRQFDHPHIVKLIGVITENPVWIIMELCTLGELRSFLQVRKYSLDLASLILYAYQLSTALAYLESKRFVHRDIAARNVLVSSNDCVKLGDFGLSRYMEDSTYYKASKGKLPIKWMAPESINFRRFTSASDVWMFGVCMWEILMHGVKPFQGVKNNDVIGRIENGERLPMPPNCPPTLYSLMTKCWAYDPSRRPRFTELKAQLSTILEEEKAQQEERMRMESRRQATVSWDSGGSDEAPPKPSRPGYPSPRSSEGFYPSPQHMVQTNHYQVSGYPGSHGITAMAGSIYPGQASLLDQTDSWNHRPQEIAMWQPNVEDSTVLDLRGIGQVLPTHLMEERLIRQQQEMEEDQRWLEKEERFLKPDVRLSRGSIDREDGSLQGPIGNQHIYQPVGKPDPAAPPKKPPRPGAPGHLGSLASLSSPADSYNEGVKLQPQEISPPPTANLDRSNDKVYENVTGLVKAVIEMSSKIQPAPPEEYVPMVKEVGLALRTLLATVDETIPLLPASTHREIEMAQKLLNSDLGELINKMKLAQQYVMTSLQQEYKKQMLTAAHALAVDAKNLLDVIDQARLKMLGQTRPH
# [12] = test system: Fibrinogen (Alexa647-labelled); assay: fibrinogen binders on compound microarrays, profiling panel, artefact control for SMM control-protein annotation, biochemical, small-molecule microarray, 635/667 nm fluorescence (AID 1131); details: fibrinogen-A647 binding fluorescence, higher = more signal;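 note: z-score merges 667 nm fluorescence with per-spot signal-to-noise over triplicate slides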
# [13] = target: Follistatin (Homo sapiens) (UniProt P19883); assay: follistatin binders on small-molecule microarrays, primary screen, biochemical, small-molecule microarray, 635/667 nm fluorescence (AID 1132); details: FST binding, 635 nm fluorescence, higher = more signal
# Follistatin (Homo sapiens), sequence (P19883 whole entry, looked up): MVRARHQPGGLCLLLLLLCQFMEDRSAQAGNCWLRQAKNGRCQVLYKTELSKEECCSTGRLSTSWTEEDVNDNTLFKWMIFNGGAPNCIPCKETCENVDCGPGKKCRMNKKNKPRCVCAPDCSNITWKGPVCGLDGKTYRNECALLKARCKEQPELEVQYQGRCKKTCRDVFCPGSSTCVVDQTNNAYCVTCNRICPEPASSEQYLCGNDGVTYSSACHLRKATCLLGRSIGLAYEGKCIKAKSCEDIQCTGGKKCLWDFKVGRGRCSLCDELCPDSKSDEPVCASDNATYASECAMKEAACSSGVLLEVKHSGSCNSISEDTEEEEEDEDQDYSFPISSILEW
# [14] = target: Fibroblast growth factor 2 (Homo sapiens) (UniProt P09038); assay: FGF2 binders on small-molecule microarrays, primary screen, biochemical, small-molecule microarray, 635/667 nm fluorescence (AID 1133); details: small-molecule microarray binding, FGF2, fluorescence 635/667; higher = more signal
# Fibroblast growth factor 2 (Homo sapiens), sequence (P09038 whole entry, looked up): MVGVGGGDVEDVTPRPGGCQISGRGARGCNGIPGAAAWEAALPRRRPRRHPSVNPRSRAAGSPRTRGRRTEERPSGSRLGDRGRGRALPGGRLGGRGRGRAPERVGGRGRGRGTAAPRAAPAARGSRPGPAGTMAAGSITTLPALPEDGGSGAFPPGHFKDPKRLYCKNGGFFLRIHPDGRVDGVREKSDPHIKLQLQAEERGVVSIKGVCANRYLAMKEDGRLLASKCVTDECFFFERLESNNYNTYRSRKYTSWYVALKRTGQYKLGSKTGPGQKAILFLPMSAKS
# [15] = mitochondrial membrane potential change in A549 cells, profiling panel, cell-based, JC-1 fluorescence, basal, 24 h, 100 nL (AID 1138); details: higher = more signal;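 note: A549 lung adenocarcinoma cells under basal conditions with no added stimulus; test concentration not given here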
# Lefty1 = Lefty1 binders on small-molecule microarrays, primary screen, biochemical, small-molecule microarray, 635/667 nm fluorescence (AID 1139); details: small-molecule microarray binding, fluorescence 635/667; higher = more signal
# [16] = test system: wheat germ agglutinin (Triticum aestivum), Alexa647-labelled; assay: wheat germ agglutinin binders on compound microarrays, profiling panel, artefact control for SMM control-protein annotation, biochemical, small-molecule microarray, 635/667 nm fluorescence (AID 1140); details: WGA-A647 binding, 635 nm fluorescence, higher = more signal;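 note: score merges 667 nm feature emission with signal to noise over triplicate slides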
# [17] = target: Luciferin 4-monooxygenase (Photinus pyralis) (UniProt P08659); assay: firefly luciferase enzyme inhibitors, primary screen, biochemical, luminescence, purified enzyme, 2006 set (AID 1141); details: SteadyGlo luminescence, 30 min, higher = more signal, called active from +8 up or from −8 down;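 note: cell-free assay with purified firefly luciferase at 100 ng per well in PBS; test concentration not given here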
# Luciferin 4-monooxygenase (Photinus pyralis), sequence (P08659 whole entry, looked up): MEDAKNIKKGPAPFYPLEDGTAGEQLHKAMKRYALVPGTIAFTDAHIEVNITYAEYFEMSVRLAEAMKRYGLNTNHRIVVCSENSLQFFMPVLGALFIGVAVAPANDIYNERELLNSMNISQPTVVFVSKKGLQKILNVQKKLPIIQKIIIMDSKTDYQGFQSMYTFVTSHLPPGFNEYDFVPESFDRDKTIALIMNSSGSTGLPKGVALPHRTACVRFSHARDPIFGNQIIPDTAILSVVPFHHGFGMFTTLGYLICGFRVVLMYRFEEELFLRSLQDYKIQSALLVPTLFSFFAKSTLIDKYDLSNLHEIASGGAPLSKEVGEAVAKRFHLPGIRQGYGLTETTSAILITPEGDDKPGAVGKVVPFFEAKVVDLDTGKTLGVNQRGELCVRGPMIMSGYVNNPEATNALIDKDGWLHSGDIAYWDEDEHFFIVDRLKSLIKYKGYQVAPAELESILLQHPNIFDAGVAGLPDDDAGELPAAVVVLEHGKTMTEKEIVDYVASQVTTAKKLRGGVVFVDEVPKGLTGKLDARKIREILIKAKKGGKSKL
Compound,composite z-score (Albumin (Bos taurus)),composite Z-score [1],composite z-score [2],composite z-score [3],composite z-score [4],composite z-score [5],composite z-score [6],composite z-score (Sam68 (KHDRBS1)),composite z-score [7],composite z-score [8],composite z-score [9],composite z-score [10],composite z-score [11],composite z-score [12],composite z-score [13],composite z-score [14],z-score [15],composite z-score (Lefty1),composite z-score [16],z-score [17]
CC(CCN1CCCc2nc(C)c(C)cc21)=NOC[C@@H](O)COCc1ccco1,-1.47,5.36 (inactive),1.67,0.826,-0.702,1.37,0.602,-0.109,1.58,-1.09,0.215,-2.13,2.27,-2.04,1.55,2.19,0.694,1.86,-0.949,-1.59 (inactive)
CO[C@H]1C[C@@H]2C[C@H](O)CC(CC(=O)O[C@@H](C=CCC(C)C)C[C@@H]3CC[C@H](C)[C@@H](C1)O3)O2,0.603,-0.349 (inactive),0.0824,-0.193,0.276,1.12,-0.0223,1.3,0.629,0.389,0.583,0.959,0.122,0.707,0.719,0.361,-0.589,0.749,0.0954,-0.0042 (inactive)
CCCCOC(OCCCC)C(O)CSc1ccc2ccccc2c1 (stereo not given),-0.196,-0.444 (inactive),0.0669,-0.0682,0.028,0.125,-0.0593,1.02,0.537,0.196,0.147,0.776,0.0661,0.329,0.586,0.296,0.428,0.489,0.264,-0.842 (inactive)
CC(=O)OC[C@H]1O[C@@H](ON=C2[C@H]3CCn4c(=O)n(-c5ccccc5)c(=O)n4[C@H]3[C@H](O)[C@@H]3O[C@H]23)[C@H](OC(C)=O)[C@@H](OC(C)=O)[C@@H]1OC(C)=O,0.0931,0.0029 (inactive),0.086,-0.186,0.541,1.09,0.0273,1.07,0.544,0.339,1.66,0.894,-0.144,0.8,0.419,0.431,0.188,0.413,0.169,0.939 (inactive)
CCCNC(=O)OC[C@H]1O[C@H](CCON=C[C@@H](C)[C@H](OCc2ccccc2)C(C)C)C=C[C@@H]1Oc1ccc(OC)cc1,-0.655,-0.288 (inactive),-0.0308,-0.149,-0.473,0.775,-0.394,-1.04,0.379,-0.501,3.25,-0.603,-0.072,-0.101,-0.134,-0.0238,1.63,0.401,-0.199,-1.46 (inactive)
COC(=O)[C@H](C)NC(=O)CCC1CC(OC(=O)NCCc2ccc(F)cc2)CC2(CCCC(COC(=O)NCc3ccccc3)O2)O1 (stereo not given in full),0.431,0.0852 (inactive),-0.0511,-0.208,0.266,0.253,-0.0955,1.31,0.774,0.619,0.36,0.775,0.0965,0.911,0.913,1.13,0.708,0.875,0.0915,0.835 (inactive)
CSCC[C@@H]1NC(=O)CC=C[C@@H](C)COC(=O)[C@H](C)COC1=O,-0.891,3.62 (inactive),-0.172,0.059,-0.682,-0.808,-0.848,1.02,1.64,-2.98,-1.14,-1.34,-0.697,-3.03,1.45,1.95,1.64,1.85,-0.663,-1.95 (inactive)
CCOC(=O)[C@H](Cc1ccccc1)NC(=O)CCC1CC(OC(=O)NCc2cccc3ccccc23)CC2(CCCC(COC(=O)NCCc3ccccc3OC)O2)O1 (stereo not given in full),0.49,-0.564 (inactive),0.121,-0.126,0.224,0.474,-0.114,1.19,0.241,0.879,0.704,0.79,0.201,0.287,0.798,0.793,-0.538,0.99,0.404,0.821 (inactive)
CO[C@H]1COC(=O)[C@H](C)COC(=O)[C@@H](OCc2ccccc2)C=C[C@@H]1C,0.0996,0.976 (inactive),-0.141,-0.12,-0.342,-0.051,-0.181,0.207,0.225,0.233,-0.49,-1.09,-0.317,-0.534,0.139,0.496,0.877,0.613,-0.49,-1.56 (inactive)
CCCC[C@H]1CN2[C@@H](CC[C@@H](C)[C@@H]2c2ccc(Br)cc2)C(=O)O1,0.738,0.689 (inactive),-0.137,-0.183,0.397,0.615,1.59,1.29,0.549,0.764,0.256,1.17,0.307,0.831,0.53,0.198,0.962,0.326,0.542,-2.12 (inactive)
C=CC[C@@H]1C=C[C@H](ON=C(C)CCN2CCCCc3nc(C)c(C)cc32)[C@@H](CO)O1,0.0868,0.325 (inactive),-0.0304,-0.14,0.226,0.588,0.155,0.972,1.47,-0.223,-0.833,-0.0192,0.499,0.635,1.39,1.36,0.143,1.56,0.607,1.38 (inactive)
C[C@@H](c1ccccc1)N1C(=O)[C@H]2[C@H]3[C@H](O)[C@H](O)CC(=NOCc4ccccc4)[C@@H]3CC[C@H]2C1=O,0.758,0.081 (inactive),-0.0055,-0.0467,-0.247,0.043,0.017,-0.105,0.823,-0.577,0.151,-0.513,0.0826,0.0844,-0.7,-0.0815,-0.781,-0.684,0.32,0.747 (inactive)
CCN1C(C)=C(C(=O)OC)[C@@H](c2ccccc2)N2C(=O)[C@](O)(C(=O)OC)CC(C(C)=O)=C12,-0.428,-0.686 (inactive),-0.15,-0.207,-0.174,-0.0478,-0.152,-0.37,0.285,0.29,-1.01,0.127,0.0644,0.123,0.398,0.0171,1.07,0.638,0.278,-0.695 (inactive)
CC1(C)O[C@H]2O[C@H]([C@H](O)CON=C3[C@H]4CCn5c(=O)n(-c6ccccc6)c(=O)n5[C@H]4[C@H](O)[C@@H]4O[C@H]34)[C@H](O)[C@H]2O1,0.661,-0.171 (inactive),-0.342,-0.105,-0.195,-0.337,-0.0336,-0.773,0.19,0.444,0.455,-0.282,-0.282,0.0946,0.154,0.947,-0.994,0.222,0.0136,0.0158 (inactive)
COc1cccc([C@H]2Oc3ccc(OC)cc3C(=NOCC[C@@H]3C=C[C@H](OC(C)=O)[C@@H](COC(C)=O)O3)[C@@H]2O)c1,0.869,0.551 (inactive),0.0293,-0.213,0.36,0.788,0.687,0.785,0.503,0.794,-0.972,0.562,0.292,0.967,0.37,0.462,-0.806,0.329,0.274,1.14 (inactive)
COc1ccc(O[C@H]2C=C[C@@H](c3ccccc3)O[C@@H]2CON=C2c3cc(OC)ccc3O[C@H](c3cccc(OC)c3)[C@H]2O)cc1,0.322,-0.222 (inactive),-0.122,-0.255,0.417,0.567,1.15,0.164,0.171,-0.996,-0.622,0.463,0.121,-0.413,0.618,1.63,0.0904,1.1,0.701,1.16 (inactive)
CC(C)=NOC[C@@H](O)[C@H]1O[C@@H]2OC(C)(C)O[C@@H]2[C@H]1O,0.255,0.559 (inactive),-0.349,-0.273,-0.0402,1.85,0.116,0.968,0.537,0.929,-0.0333,0.491,0.17,0.0104,0.464,0.57,0.225,0.507,0.0212,-0.394 (inactive)
COC(=O)[C@@H]1CC[C@H](C)[C@@H](c2ccc(C)cc2)N1C(=O)c1ccc(C=NOC[C@H]2O[C@H](c3ccccc3)C=C[C@@H]2Oc2ccc(OC)cc2)cc1,0.312,-0.496 (inactive),0.0257,-0.161,-0.145,-0.336,-0.192,0.233,0.692,0.45,-0.585,-0.274,-0.0204,-0.324,0.222,0.174,-0.351,0.244,0.172,1.18 (inactive)
CC(C)=CCCC(C)=CCON=C1C[C@@H](O)[C@@H](O)[C@@H]2[C@@H]3C(=O)N(Cc4ccc5c(c4)OCO5)C(=O)[C@@H]3CC[C@@H]12,0.653,0.74 (inactive),0.0827,-0.0811,0.495,1.29,0.237,1.31,1.19,0.959,1.05,1.14,0.597,0.558,1.18,0.414,-0.286,0.709,0.574,0.696 (inactive)
C=CC[C@@H]1C=C[C@H](Oc2ccc(C)cc2)[C@@H](COC(=O)NCc2cccc3ccccc23)O1,0.427,0.339 (inactive),-0.0328,-0.127,0.023,0.502,-0.106,-0.256,0.338,-0.749,1.21,0.703,0.433,0.216,0.285,0.07,1.34,0.574,0.115,-0.0167 (inactive)
